# RecA splice inh: Mtb RecA intein splicing inhibitors, primary screen, biochemical, fluorescence, HTS; hit rate 0.75% among 290,000; cell-free RecA intein splicing; Protein RecA (Mycobacterium tuberculosis (strain ATCC 25618 / H37Rv)), P9WHJ3; inhibition, % (test concentration not listed); AID 2221, 2009; in the data active = inhibition above about 30%;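 note: 0% = vehicle wells and 100% = reference inhibitor control wells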
# Target sequence (P9WHJ3 whole entry, looked up, canonical isoform): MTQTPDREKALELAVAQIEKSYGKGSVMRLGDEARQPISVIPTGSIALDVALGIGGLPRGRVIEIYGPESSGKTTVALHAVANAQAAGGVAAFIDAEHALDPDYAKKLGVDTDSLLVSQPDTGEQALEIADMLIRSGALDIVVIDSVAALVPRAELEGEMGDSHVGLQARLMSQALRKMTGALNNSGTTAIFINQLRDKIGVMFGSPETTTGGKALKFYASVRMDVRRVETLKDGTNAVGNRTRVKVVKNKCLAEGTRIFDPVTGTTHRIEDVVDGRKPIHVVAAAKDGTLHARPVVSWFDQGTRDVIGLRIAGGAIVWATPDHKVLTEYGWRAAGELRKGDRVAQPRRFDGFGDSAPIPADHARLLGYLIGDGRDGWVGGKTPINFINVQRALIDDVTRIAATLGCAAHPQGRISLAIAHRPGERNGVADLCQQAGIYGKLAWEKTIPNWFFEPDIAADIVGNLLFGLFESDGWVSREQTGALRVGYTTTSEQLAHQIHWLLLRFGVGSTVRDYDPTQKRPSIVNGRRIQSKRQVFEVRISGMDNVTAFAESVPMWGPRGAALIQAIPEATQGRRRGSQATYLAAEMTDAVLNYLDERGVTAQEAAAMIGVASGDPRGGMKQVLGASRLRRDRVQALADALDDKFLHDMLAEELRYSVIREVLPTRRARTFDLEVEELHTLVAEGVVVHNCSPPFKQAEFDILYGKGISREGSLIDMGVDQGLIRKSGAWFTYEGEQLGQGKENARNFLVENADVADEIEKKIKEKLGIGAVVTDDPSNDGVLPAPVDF
# GDH-TPI inh: GDH-TPI coupling enzyme inhibitors, primary screen, artefact control for M. tuberculosis FBA inhibitor project, biochemical, absorbance, full deck; GDH-TPI coupled enzyme counterscreen, NADH absorbance; inhibition, % at 4.8 µM; hit rate 1.2% among 360,000;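 note: 0% = DMSO wells and 100% = wells lacking the enzyme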
# FBA Mtb inh: Mtb FBA enzyme inhibitors, primary screen, biochemical, fluorescence, strain H37Rv; Fructose-bisphosphate aldolase (Mycobacterium tuberculosis (strain ATCC 25618 / H37Rv)), …; purified M. tuberculosis FBA, fluorescence read-out; inhibition, % at 1 µM; hit rate 2.3% among 360,000; AID 588726, 2011; in the data active = inhibition above about 27%;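 note: 0% = vehicle and 100% = reference inhibitor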
# CCHF vOTU inh: CCHFV vOTU protease inhibitors, primary screen, biochemical, Pep-AMC substrate, fluorescence; AID 651958, 2012; Crimean-Congo hemorrhagic fever virus L polyprotein viral ovarian tumor (vOTU) protease …; inhibition, % at 11.5 µM; hit rate 0.55% among 370,000; note: 0% = vehicle wells with enzyme and 100% = no enzyme wells
# Numbers without * were called inactive; i = inactive; / = no result shown; + = active, no number. In the library only some 4.2% were active in any assay of this set; here they are far more common. Cut-off read from the data, not from the text of the source, unless noted: active = inhibition above about 30%; inactive = the rest.
SMILES,RecA splice inh,GDH-TPI inh,FBA Mtb inh,CCHF vOTU inh
CSc1c2c([nH]c(=O)c1C#N)-c1ccccc1CC2,/,/,175*,-93
COCCOC(=O)c1c(N)n(CCCN2CCOCC2)c2nc3ccccc3nc12,-65,15,166*,-149
CN1C(C)(C)CC(=NO)CC1(C)C,/,7,3,-17
O=C1NC(=O)/C(=C\c2ccc(Oc3ccc([N+](=O)[O-])cn3)cc2)S1,5,35*,-2,3
COc1ccc(/C=N/Nc2nc(C)c([N+](=O)[O-])c(N(C)c3ccccc3)n2)cc1OC,-1,45*,-3,3
O=c1c2ccccc2nc(/C=C/c2cccnc2)n1CCc1ccccc1,43*,37*,0,9
CCCc1nc2ccccc2c(=O)n1/N=C/c1ccc(O)cc1,-3,35*,-2,9
CCOC(=O)Cc1cc(=O)n2[nH]cc(-c3cccc(Br)c3)c2n1,1,8,26,-15
CC(C)n1c(O)c(N=NC(=O)CNC(=O)CCc2ccccc2)c2ccccc21,0,31*,-2,-2
COC(=O)[C@H](C)NC(=O)[C@H](CC(C)C)NC(=O)OC(C)(C)C,/,/,/,4
O=[N+]([O-])c1cccc(-c2c(-c3ccccc3)ncc3ccc(F)cc23)c1,/,-10,2,25
Cc1c(Cl)cccc1NC(=O)COC(=O)Cn1cnc2c1c(=O)n(C)c(=O)n2C,/,-6,-4,0
O=C(/C=C/c1ccccc1Cl)c1ccc(O)cc1,4,35*,-3,9
O=c1ncccn1C1OC(CO)C(O)C1O (centres undefined),/,/,3,-9
CC(C)C[C@@H](CN1CCC[C@@H]1CN1C(=S)NC[C@@H]1Cc1ccccc1)N1C[C@H](Cc2ccc(O)cc2)N(CC2CCCCCC2)C1=S,/,/,-3,13
O=C(O)c1cc(-c2ccccc2)nc2ccccc12,4,20,9,-4
Clc1ccc2nnnc(-c3ccccc3)c2c1,56*,-3,1,5
O=C(CCCN1C(=O)/C(=C/c2cccs2)SC1=S)NNC(=O)c1cccnc1,-3,33*,3,-9
COCCN1C(=O)C(=O)/C(=C(/O)c2ccc(S(=O)(=O)N3CCCCC3)cc2)C1c1ccc(OC)cc1 (centres undefined),-2,1,-1,-15
CCc1c(C)c2ccc(OCC(=O)OC(C)C)c(C)c2oc1=O,1,4,11,3
COc1ccc2c(C)c(CC(=O)N3C[C@H]4C[C@@H](C3)c3cccc(=O)n3C4)c(=O)oc2c1C,-3,14,134*,-82
N#Cc1c(-c2ccc(Cl)cc2)c(C#N)c(=O)n(N)c1N,3,33*,-4,18
COc1cccc(NC(=O)C(C)Sc2nnc(C3CC3)n2C2CC2)c1 (centres undefined),/,11,-4,18
CN(C(=O)c1ccc(NC(=O)C2CCCN(C(=O)OC(C)(C)C)C2)cc1)C1CC1 (centres undefined),/,5,-2,-5
Cn1c(/C=N/c2nc3ccccc3[nH]2)nc2ccccc21,-2,10,6,-9
SMILES,RecA splice inh,GDH-TPI inh,FBA Mtb inh,CCHF vOTU inh
CCCCn1c(N)c(N(CC(C)C)C(=O)C2CC(=O)N(Cc3ccco3)C2)c(=O)[nH]c1=O (centres undefined),-1,5,5,5
O=C1c2[nH]nc(-c3ccccc3O)c2C(c2ccc(F)cc2)N1Cc1ccco1 (centres undefined),20,6,0,17
Cc1ccc(S(=O)(=O)N2[C@@H](c3ccccc3F)C(C(=O)O)=CC[C@H]2c2cccc(Cl)c2)cc1,/,3,2,-3
CCc1cc(N2CCOCC2)cc2c1[nH]c1ccccc12,-6,-2,96*,-56
NS(=O)(=O)c1cccc(NC(=O)c2cc(-c3cccs3)nc3ccccc23)c1,/,13,26,-39
CC[C@@H](C)[C@H](NC(=O)Cc1c(C)c2c(cc(C)c3c(C)c(C)oc32)oc1=O)C(=O)O,-30,10,27,-8
COCCCn1c(C(=O)Nc2ccc3c(c2)OCO3)cc2c(=O)n3cccc(C)c3nc21,/,12,2,-3
CC[C@H](C)[C@H]1CNC(=S)N1CC1CCN(CCC23CC4CC(CC(C4)C2)C3)CC1,/,1,-3,20
S=c1cnc2ccccc2[nH]1,2,6,0,-1
O=C(Nc1cccnc1Cl)c1cc2c(s1)-c1ccccc1OC2,-34,7,153*,-60
CCOC(=O)c1c(-c2ccccc2)csc1NC(=O)c1cc(-c2ccccc2OC)on1,-1,15,-3,12
CCNC(=S)N(CCc1c(C)[nH]c2ccc(F)cc12)Cc1cccnc1,2,3,-2,-6
CCc1ccc(C(=O)NNC(=S)Nc2ccc(S(N)(=O)=O)cc2)s1,63*,25,3,3
COC(=O)Cc1c(C)c2ccc(OCC(=O)N(C)C)cc2oc1=O,3,20,138*,-62
CC(/C=C/C=C/c1ccccc1)=N/NC(=O)C(O)c1ccccc1 (centres undefined),0,50*,-3,9
O=C(Nc1cccc(F)c1)/C(=C\c1ccco1)NC(=O)c1ccco1,1,39*,0,10
O=NN(CC(=O)NNc1ccccc1)CC(=O)NNc1ccccc1,/,/,-1,2
CCOC(=O)c1cnc2ccc(C(=O)OC)cc2c1NCCN1CCOCC1,4,21,5,-21
CC(=O)c1ccc(N2CCN(S(=O)(=O)c3c(C(=O)N4CCCC4)c(C)n(C)c3C)CC2)cc1,-1,40*,1,5
CCOC(=O)C(=CNc1ccc(Oc2cccnc2)nc1)C(=O)OCC,-2,36*,-2,-6
O=C(NCCCN1CCOCC1)c1ccc2c(c1)N(Cc1ccccc1)CCS2,0,0,119*,-151
COc1ccc(NC(=O)Cn2cc(C(=O)c3ccco3)c3ccccc32)cc1,/,31*,1,14
CSc1nsc(SCC(=O)N2CCN(c3ccccc3)CC2)n1,4,-2,135*,13
N#C/C(=C\c1cccs1)c1nc2ccccc2[nH]1,-2,29,-3,-3
Cc1ccc2nc3c(cc(C(=O)NCC4CCCO4)c(=N)n3CCCOC(C)C)c(=O)n2c1 (centres undefined),i,-8,+,-317
CC1(C)Cc2c(C#N)c(N3CCCC3)nc(-c3ccco3)c2CO1,-36,8,6,1
CCN(CC)C(=O)COc1ccc(-c2nnc(Nc3ccc(OC)c(C(=O)NC)c3)c3ccccc23)cc1,10,46*,0,-6
CC1(C)CC(=O)C2=C(C1)NC(Nc1nc3ccccc3o1)=NC21CCCC1,0,5,-5,-9
CCN(CCC#N)c1ccc(/C=N/Nc2nc(C)cc(=O)[nH]2)c(C)c1,-4,45*,8,-2

# Compound activity deposited in PubChem BioAssay by several laboratories.
